Screening results: PubChem, National Center for Advancing Translational Sciences (NCATS)
Tau fluor counter: counter-screen for tau fibril formation inhibitors | tau K18 P301L Alexa594 fluorescence, heparin fibrillization | Potency, µM (doses to about 57.7 µM), without a hit: top-dose activity change, negative = decrease | 0.93% of 280,000 active; also: potency is read from the fitted curve at half-maximal effect; nearly all actives have a fitted effect of over 55% in size
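Human tau K18 P301L (15 uM unlabeled, 0.24 uM Alexa 594-labeled) in 100 mM sodium acetate pH 7 with 20 uM heparin, 6 hr at 37 C. ThT 30 uM added, 1 hr ambient; Alexa 594 FP and total fluorescence read at 555/632 nm.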
Tau ThT inhib: tau fibrillization inhibition (ThT binding). 2.1% of 270,000 active. P10636. Potency, µM (series often up to 57.4 µM), inactives show at the top dose activity, negative = inhibition, actives largely listed as inhibitors. recombinant tau K18 P301L (four-repeat tau fragment), heparin-induced fibrillization, ThT fluorescence; also: potency is read from the fitted curve at half-maximal effect; nearly all actives have a fitted effect of over 55% in size
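Aggregation was driven by heparin (20 uM final) acting on recombinant tau […] bearing P301L in 100 mM sodium acetate pH 7; fibrils were detected with Thioflavin T.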
USP1-UAF1 inh: inhibitors of human USP1/UAF1 deubiquitinase; O94782; recombinant USP1/UAF1, Ub-Rhodamine cleavage fluorescence; Potency, µM (series often up to 57.1 µM), without a hit: top-dose activity change, negative = inhibition, hits mostly inhibitors; 0.23% of 390,000 active; AID 743255; also: potency is read from the fitted curve at half-maximal effect; nearly all actives have a fitted effect of over 60% in size
Target sequence (O94782 whole entry, looked up): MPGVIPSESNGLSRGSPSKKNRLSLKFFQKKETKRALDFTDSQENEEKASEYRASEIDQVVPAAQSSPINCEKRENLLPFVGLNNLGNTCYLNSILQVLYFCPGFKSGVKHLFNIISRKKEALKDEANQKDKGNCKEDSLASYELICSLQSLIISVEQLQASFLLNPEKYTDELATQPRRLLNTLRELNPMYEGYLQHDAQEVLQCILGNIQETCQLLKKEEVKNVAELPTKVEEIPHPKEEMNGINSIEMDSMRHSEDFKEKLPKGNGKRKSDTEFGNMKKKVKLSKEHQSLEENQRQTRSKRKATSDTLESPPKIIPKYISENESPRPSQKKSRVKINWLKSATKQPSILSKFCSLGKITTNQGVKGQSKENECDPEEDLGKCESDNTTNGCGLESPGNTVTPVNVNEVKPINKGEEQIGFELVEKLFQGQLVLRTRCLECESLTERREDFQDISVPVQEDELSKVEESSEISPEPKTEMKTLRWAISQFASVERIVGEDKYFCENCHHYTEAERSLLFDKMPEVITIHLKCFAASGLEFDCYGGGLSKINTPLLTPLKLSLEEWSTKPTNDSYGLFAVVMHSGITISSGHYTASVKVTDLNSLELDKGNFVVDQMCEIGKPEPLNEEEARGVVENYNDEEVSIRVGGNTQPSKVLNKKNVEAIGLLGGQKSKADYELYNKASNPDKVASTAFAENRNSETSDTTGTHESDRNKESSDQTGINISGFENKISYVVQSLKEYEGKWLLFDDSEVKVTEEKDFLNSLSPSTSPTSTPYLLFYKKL
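In this screen, compounds sit with the deubiquitinase complex (1nM) for 15 min at room temperature before Ub-Rho is added at 150nM final. Fluorescence rise is then followed for 6 reads every 60 seconds.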
Coupling enz: coupling enzyme interference in Giardia aldolase counter-screen. coupling enzyme system counterscreen, AmpLite Red fluorescence. activity change, negative = inhibition, % at 58.2 µM, hits read low. 0.67% of 290,000 active. AID 2472; in the data active = activity change below about -30%
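Final compound at 57.5 uM, incubated 10 min at RT with coupling enzyme reagent (glyceraldehyde-3-phosphate), then 20 min with substrate and AmpLite Red detection. Fluorescence read at 525/598 nm; tests interference with the coupling assay, not aldolase inhibition.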
Tau fibril FP: blocks human tau fibril formation measured by polarization; P10636; 0.39% of 280,000 active; AID 1468; K18 P301L tau heparin fibrillization, Alexa594 FP, 6 h; Potency, µM (doses to about 57.7 µM), for the others: at the highest dose activity, negative = inhibition, most hits filed as inhibitors; also: potency is read from the fitted curve at half-maximal effect; nearly all actives have a fitted effect of over 55% in size
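FP of Alexa 594-tau after heparin (20 uM) induction. Substrate: human K18 P301L, 15 uM unlabeled, 0.24 uM labeled. Buffer 100 mM sodium acetate pH 7. 6 hr, 37 C.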
* marks the source's active call; other numbers are inactive results; ? = inconclusive; · = no result shown; [ ] = dose if it differs, or a comment. An excerpt weighted towards active compounds, which were near 2.3% of everything screened. Unless noted, calls follow the shape of the dose curve; as a rule, active = well fitted curve in the direction sought with a large enough effect; inconclusive = small, poorly fitted or top-dose-only effect, or another doubt; inactive = no such curve, though single readings can be large; an effect the other way counts as inactive or inconclusive. % is scaled to controls: 0 for no effect and ±100 for the full control effect.

SMILES	Tau fluor counter	Tau ThT inhib	USP1-UAF1 inh	Coupling enz	Tau fibril FP
Brc1ccc2nc(-c3c[nH]c4ccccc34)cn2c1	?	10µM*	-26%	-14	7%
Nc1[nH]n(-c2ccccc2)c(=O)c1N=Nc1ccc2c(c1)OCO2	10µM*[quencher]	2.2µM*	-16%	-7	?
O=C(NCc1ccccc1)C(=O)NCC(c1ccco1)S(=O)(=O)c1ccccc1 (stereo not drawn)	-7%	-3%	11%	·	-9%
O=[N+]([O-])c1cccc2ccc(/C=C/c3ccc(Cl)cc3)nc12	-7%	-3%	-3%	2	-7%
COC(=O)c1nc2n(n1)C(c1cccc(Cl)c1)C(C(=O)Nc1ccccc1OC)=C(C)N2 (stereo not drawn)	1%	-1%	-19%	·	-5%
Cc1cccc(CNC(=O)c2cc3cc(S(=O)(=O)N4CCCCC4)ccc3n2C)c1	?	?	-5%	·	8%
CCc1cc(C(=O)N/N=C/c2ccc(O)cc2)c2ccccc2n1	·	·	-3%	-2	·
Cc1[nH]c2ccccc2c1C(c1ccccn1)c1c(C)[nH]c2ccccc12	?	?	-12%	-71*	17%
Cc1ccc2c(c1)c(/C=C/c1cc[n+](C)cc1)c(C)n2C	·	·	22µM*	-2	·
CC(=O)Nc1ccc(OC(=O)c2ccc(Br)c([N+](=O)[O-])c2)cc1	?	25µM*	0%	4	?
COc1ccc(NC(=O)c2ccco2)cc1NC(=O)c1ccco1	-3%	-11%	-3%	-3	1%
O=C(O)c1ccc(/C=N\Nc2ccc(S(=O)(=O)N3CCOCC3)cc2[N+](=O)[O-])cc1	-20%	?	-21%	18	3%
O=C(Cn1c(=O)n(Cc2ccc(Cl)cc2)c(=O)c2cccnc21)Nc1ccccc1C(F)(F)F	3%	6%	-20%	·	-17%
O=C(CSc1nc(=O)n(Cc2ccco2)c2c1CCC2)NCc1ccccc1	-2%	-2%	-27%	·	-9%
COC(=O)/C=C1\S/C(=N\N=C\CC(=O)OC)NC1=O	-8%	7.1µM*	?	-27	-4%
Cc1cc(/C=C2\SC(=S)NC2=O)c(C)n1-c1cccc(O)c1	?	16µM*	-20%	0	14%
O=S(=O)(C/C(=C/CO)S(=O)(=O)c1ccccc1)c1ccccc1	-14%	3.5µM*	-16%	0	?
CC(=C/C(=O)O)/C=C/c1ccco1	-20%	14µM*	0%	-2	?
O=C(CN1C(=O)CSc2ccc(S(=O)(=O)N3CCCC3)cc21)NCc1ccc(F)cc1Cl	-11%	4%	-27%	·	-4%
COc1ccc(C(=O)/C(=C\c2ccco2)N2C=CC=CC2=C(C#N)C#N)cc1	?	13µM*	-24%	0	?
O=C(NCc1ccco1)c1cccn2c(=O)c3cc4ccccc4cc3nc12	-8%	2.8µM*	·	-31*	0%
Cc1cn(C)c(CC(=O)NCc2cccc(Cl)c2)c1C(=O)O	3%	7%	-16%	·	2%
COc1ccccc1Nc1ccc(N)cc1	?	16µM*	-9%	-6	?
COc1cccc(C(=O)Nc2ccccc2C(=O)OCc2cc(=O)n3c4c(sc3n2)CCCC4)c1	4%	-1%	-14%	·	3%
CCOC(=O)N/N=C/c1cn(CCCOc2ccc(C)cc2)c2ccccc12	?	?	-3%	-1	11%
SMILES	Tau fluor counter	Tau ThT inhib	USP1-UAF1 inh	Coupling enz	Tau fibril FP
N#C/C(=C\c1ccc([N+](=O)[O-])o1)C(=O)Nc1ccc(F)cc1	?	14µM*	-23%	-17	?
Cc1cccc(NC(=S)N=Nc2c(O)[nH]c3ccccc23)c1	14µM*[quencher]	7.9µM*	-8%	0	-1%
O=C(NCc1ccco1)c1nn2c(C(F)(F)F)cc(-c3cccs3)nc2c1Br	-29%	14µM*	-9%	6	?
O=C1NC(=Nc2ccccc2)S/C1=C\C=C\c1ccco1	0%	4%	-19%	3	1%
Nc1cccc2c(=O)[nH]ccc12	·	·	·	-6	·
CC(=O)Oc1ccc(C(=O)[C@H]2[C@H]3C(=O)N(c4ccccc4)C(=O)[C@H]3[C@@H]3C=CC=NN32)cc1	-11%	-3%	-8%	-41*	-3%
Cc1ccc2c(c1)c1c(n2C)C(C(N)=O)CCC1 (stereo not drawn)	-3%	-13%	-8%	0	-6%
CC1CCCCN1S(=O)(=O)c1ccc(C(=O)Nc2ccccc2-c2nc3ccccc3s2)cc1 (stereo not drawn)	0%	10%	-12%	2	7%
O=c1[nH]c2ccccc2c(O)c1-[n+]1ccccc1	-7%	-5%	-15%	0	-1%
Cc1cc(NC(=O)c2cc(-c3ccc(F)cc3)on2)nn1Cc1ccc(Cl)cc1	-1%	4%	-17%	·	-11%
CCn1c(SCC(=O)Nc2sc3c(c2C#N)CCC(C(C)(C)C)C3)nnc1-c1ccco1 (stereo not drawn)	-4%	-3%	-23%	7	7%
COc1ccc2nc(N3C(=O)CNC3=S)sc2c1	-19%	·	-12%	3	5%
CN(C)c1ccc(/C=C(/NC(=O)c2ccccc2)C(=O)N/N=C/c2ccc([N+](=O)[O-])c(O)c2)cc1	14µM*[quencher]	4µM*	-24%	-16	2%
CCc1ccc(C(c2ccccc2)c2c[nH]c3ccc(C)cc23)s1 (stereo not drawn)	10µM*[quencher]	13µM*	-7%	·	?
c1csc(CNc2ccc3c(c2)OCCO3)c1	-15%	?	-9%	-31*	0%
COc1ccccc1/C=N/NC(=O)c1cc2c(OC)c(OC)ccc2[nH]1	·	·	-28%	0	·
